# From PubChem BioAssay (NCI)
# About 79,000 compounds went through this panel and 15% of them were active in at least one assay; those are over-represented in the sample as a whole. Values without a mark were called inactive. Activity calls are given as the source filed them. Cut-off read from the data, not from the text of the source: active = growth inhibition above about 70%; inactive = the rest.
# What was measured:
# [1] = NCI Yeast Anticancer Drug Screen. Data for the rad52 strain (AID 147);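 note: 0% = growth of vehicle-treated control cultures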; conditions: S. cerevisiae rad52 mutant growth inhibition, hits give high values
# Procedure, shortened: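 Here a repair-compromised yeast strain receives each compound; its growth is then quantified and normalised to vehicle-only controls.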
# [2] = NCI Yeast Anticancer Drug Screen. Data for the wt1 strain (AID 149);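 note: 0% = growth of vehicle-treated wt1 cultures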; conditions: S. cerevisiae wt1 strain (SPY 50644) growth inhibition, hits give high values
# Procedure, shortened: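 Each compound is tested on wt1 yeast and the loss of growth versus vehicle gives the inhibition value.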
# [3] = NCI Yeast Anticancer Drug Screen. Data for the rad50EPP+ strain (AID 151);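 note: 0% = growth of vehicle-treated control cultures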; conditions: S. cerevisiae rad50 mutant strain, hits give high values
# Procedure, shortened: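 Read-out is yeast growth inhibition relative to vehicle; cells used were the rad50EPP+ strain.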
# [4] = NCI Yeast Anticancer Drug Screen. Data for the rad50 strain (AID 155);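 note: 0% = growth of vehicle-only cultures of the same strain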; conditions: S. cerevisiae rad50 strain growth inhibition, hits give high values
# Procedure, shortened: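 Vehicle-treated cultures provide the reference for the growth inhibition reported for compound-exposed, repair-deficient yeast.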
# [5] = NCI Yeast Anticancer Drug Screen. Data for the mec2-1 strain (AID 157); conditions: S. cerevisiae mec2-1 strain, hits give high values
# Procedure, shortened: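 Using mec2-1 yeast: add compound, measure growth, express inhibition versus vehicle-treated cultures.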
# [6] = NCI Yeast Anticancer Drug Screen. Data for the rad14 strain (AID 159);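 note: 0% = growth of vehicle-treated control cultures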; conditions: S. cerevisiae rad14 strain growth inhibition, hits give high values
# Procedure, shortened: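 Inhibition of growth is reported for a repair-deficient yeast mutant following compound treatment, calculated relative to cultures that received vehicle.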
# [7] = NCI Yeast Anticancer Drug Screen. Data for the sgs1 mgt1 strain (AID 161);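 note: 0% = growth of cultures given vehicle only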; conditions: S. cerevisiae sgs1 mgt1 strain, hits give high values
# Procedure, shortened: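 This yeast growth screen uses a strain with defined DNA-repair lesions; compound-treated growth is compared with vehicle-treated growth.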
# [8] = NCI Yeast Anticancer Drug Screen. Data for the CLN2oe strain (AID 163);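 note: 0% = growth of vehicle-only control cultures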; conditions: S. cerevisiae CLN2oe strain, hits give high values
# Procedure, shortened: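 Whole-cell yeast growth assay. A strain engineered for altered cell-cycle control received compound, and inhibition relative to vehicle-treated cultures was recorded.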
# [9] = NCI Yeast Anticancer Drug Screen. Data for the cln2 rad14 strain (AID 165);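 note: 0% = growth equal to vehicle treated cultures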; conditions: S. cerevisiae cln2 rad14 strain, hits give high values
# Procedure, shortened: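 Yeast strain cln2 rad14, bearing defects in cell cycle control and DNA repair, serves as the test system; values reflect growth inhibition compared with vehicle.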
# [10] = NCI Yeast Anticancer Drug Screen. Data for the bub3 strain (AID 167); conditions: S. cerevisiae bub3 mutant strain, hits give high values
# Procedure, shortened: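 Mutant yeast screening strain plus compound; vehicle-treated cultures serve as the 0% inhibition reference.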
# [11] = NCI Yeast Anticancer Drug Screen. Data for the wt2 strain (AID 169); conditions: S. cerevisiae wt2 strain growth inhibition, hits give high values
# Procedure, shortened: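 Treated yeast vs. vehicle-treated yeast: growth inhibition determined.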
# [12] = NCI Yeast Anticancer Drug Screen. Data for the mlh1 strain (AID 171);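 note: 0% = growth of vehicle-treated control cultures of the same strain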; conditions: S. cerevisiae mlh1 strain growth inhibition, hits give high values
# Procedure, shortened: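 A yeast strain with a defined genetic lesion serves as the test organism. Cultures receive compound or vehicle, and growth is measured.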
# [13] = NCI Yeast Anticancer Drug Screen. Data for the sgs1 strain (AID 173);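 note: 0% = growth of vehicle-only control cultures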; conditions: S. cerevisiae sgs1 mutant, hits give high values
# Procedure, shortened: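 A genetically defined yeast mutant is incubated with the test compound, and its growth is compared to that of the same strain given vehicle.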
# [14] = NCI Yeast Anticancer Drug Screen. Data for the mlh1 rad18 strain (AID 175); conditions: S. cerevisiae mlh1 rad18 strain growth inhibition, hits give high values
# Procedure, shortened: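 Steps: expose repair-defective yeast to compound; measure growth; express inhibition against vehicle-treated controls.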
# [15] = NCI Yeast Anticancer Drug Screen. Data for the rad18 strain (AID 177); conditions: S. cerevisiae rad18 mutant growth inhibition, hits give high values
# Procedure, shortened: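 Measured value is growth inhibition of a yeast strain bearing a DNA repair alteration, referenced to vehicle-treated cells.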
# [16] = NCI Yeast Anticancer Drug Screen. Data for the mgt1 strain (AID 153); conditions: S. cerevisiae mgt1 mutant growth inhibition, hits give high values
# Procedure, shortened: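 Measured: inhibition of mgt1 yeast growth by compound, normalized to vehicle-treated cultures.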
# [17] = at 5.0 µM (retest, dose inferred, filed as 0.5)
# [18] = at 50.0 µM (retest, dose inferred, filed as 5.0)
smiles,measurement,setting,value
O=C(N/N=C/c1ccc2c(c1)CCC2)c1ccccc1[N+](=O)[O-],growth inhibition,[1]; at 1.2 µM,-18%
same,growth inhibition,[1]; at 3.7 µM,-15%
same,growth inhibition,[1]; at 11.0 µM,-3%
same,growth inhibition,[1]; at 33.0 µM,-1%
same,growth inhibition,[1]; at 100.0 µM,95% (active)
same,growth inhibition,[2]; at 1.2 µM,-17%
same,growth inhibition,[2]; at 3.7 µM,-7%
same,growth inhibition,[2]; at 11.0 µM,-21%
same,growth inhibition,[2]; at 33.0 µM,-16%
same,growth inhibition,[2]; at 100.0 µM,96% (active)
same,growth inhibition,[3]; at 1.2 µM,8%
same,growth inhibition,[3]; at 3.7 µM,15%
same,growth inhibition,[3]; at 11.0 µM,21%
same,growth inhibition,[3]; at 33.0 µM,0%
same,growth inhibition,[3]; at 100.0 µM,23%
same,growth inhibition,[4]; at 1.2 µM,5%
same,growth inhibition,[4]; at 3.7 µM,26%
same,growth inhibition,[4]; [17],62%
same,growth inhibition,[4]; at 11.0 µM,35%
same,growth inhibition,[4]; at 33.0 µM,18%
same,growth inhibition,[4]; [18],98% (active)
same,growth inhibition,[4]; at 50.0 µM,88.4% (active)
same,growth inhibition,[4]; at 100.0 µM,94% (active)
same,growth inhibition,[5]; at 1.2 µM,0%
same,growth inhibition,[5]; at 3.7 µM,-10%
same,growth inhibition,[5]; [17],70% (active)
same,growth inhibition,[5]; at 11.0 µM,-9%
same,growth inhibition,[5]; at 33.0 µM,7%
same,growth inhibition,[5]; [18],99% (active)
same,growth inhibition,[5]; at 50.0 µM,71.2% (active)
same,growth inhibition,[5]; at 100.0 µM,94% (active)
same,growth inhibition,[6]; at 1.2 µM,-10%
same,growth inhibition,[6]; at 3.7 µM,-8%
same,growth inhibition,[6]; at 11.0 µM,2%
same,growth inhibition,[6]; at 33.0 µM,6%
same,growth inhibition,[6]; at 100.0 µM,95% (active)
same,growth inhibition,[7]; [17],-13%
same,growth inhibition,[7]; [18],53%
same,growth inhibition,[8]; at 1.2 µM,-3%
same,growth inhibition,[8]; at 3.7 µM,-5%
same,growth inhibition,[8]; at 11.0 µM,21%
same,growth inhibition,[8]; at 33.0 µM,18%
same,growth inhibition,[8]; at 100.0 µM,94% (active)
same,growth inhibition,[9]; [17],71% (active)
same,growth inhibition,[9]; [18],70% (active)
same,growth inhibition,[10]; at 1.2 µM,5%
same,growth inhibition,[10]; at 3.7 µM,19%
same,growth inhibition,[10]; [17],34%
same,growth inhibition,[10]; at 11.0 µM,23%
same,growth inhibition,[10]; at 33.0 µM,33%
same,growth inhibition,[10]; [18],49%
same,growth inhibition,[10]; at 100.0 µM,96% (active)
same,growth inhibition,[11]; at 1.2 µM,16%
same,growth inhibition,[11]; at 3.7 µM,12%
same,growth inhibition,[11]; at 11.0 µM,12%
same,growth inhibition,[11]; at 33.0 µM,37%
same,growth inhibition,[11]; at 100.0 µM,97% (active)
same,growth inhibition,[12]; at 1.2 µM,-19%
same,growth inhibition,[12]; at 3.7 µM,-20%
same,growth inhibition,[12]; at 11.0 µM,-43%
same,growth inhibition,[12]; at 33.0 µM,18%
same,growth inhibition,[12]; at 100.0 µM,95% (active)
same,growth inhibition,[13]; at 1.2 µM,15%
same,growth inhibition,[13]; at 3.7 µM,23%
same,growth inhibition,[13]; at 11.0 µM,30%
same,growth inhibition,[13]; at 33.0 µM,42%
same,growth inhibition,[13]; at 100.0 µM,96% (active)
same,growth inhibition,[14]; [17],36%
same,growth inhibition,[14]; [18],99% (active)
same,growth inhibition,[14]; at 50.0 µM,81.7% (active)
same,growth inhibition,[15]; at 1.2 µM,8%
same,growth inhibition,[15]; at 3.7 µM,13%
same,growth inhibition,[15]; at 11.0 µM,9%
same,growth inhibition,[15]; at 33.0 µM,12%
same,growth inhibition,[15]; at 100.0 µM,96% (active)
N=C(N)c1ccc(N=Nc2c(O)ccc3c2[nH]c2ccccc23)cc1,growth inhibition,[2]; at 1.2 µM,-2%
same,growth inhibition,[2]; at 3.7 µM,-1%
same,growth inhibition,[2]; at 11.0 µM,69%
same,growth inhibition,[2]; at 33.0 µM,95% (active)
same,growth inhibition,[2]; at 100.0 µM,97% (active)
same,growth inhibition,[3]; at 1.2 µM,8%
same,growth inhibition,[3]; at 3.7 µM,36%
same,growth inhibition,[3]; at 11.0 µM,57%
same,growth inhibition,[3]; at 33.0 µM,87% (active)
same,growth inhibition,[3]; at 100.0 µM,95% (active)
same,growth inhibition,[16]; at 1.2 µM,-2%
same,growth inhibition,[16]; at 3.7 µM,2%
same,growth inhibition,[16]; at 11.0 µM,64%
same,growth inhibition,[16]; at 33.0 µM,95% (active)
same,growth inhibition,[16]; at 100.0 µM,95% (active)
same,growth inhibition,[4]; at 1.2 µM,-2%
same,growth inhibition,[4]; at 3.7 µM,11%
same,growth inhibition,[4]; [17],57%
same,growth inhibition,[4]; at 11.0 µM,91% (active)
same,growth inhibition,[4]; at 33.0 µM,95% (active)
same,growth inhibition,[4]; [18],98% (active)
same,growth inhibition,[4]; at 50.0 µM,97.8% (active)
same,growth inhibition,[4]; at 100.0 µM,95% (active)
same,growth inhibition,[5]; at 1.2 µM,-3%
same,growth inhibition,[5]; at 3.7 µM,-1%
same,growth inhibition,[5]; [17],15%
same,growth inhibition,[5]; at 11.0 µM,68%
same,growth inhibition,[5]; at 33.0 µM,95% (active)
same,growth inhibition,[5]; [18],96% (active)
same,growth inhibition,[5]; at 50.0 µM,98.2% (active)
same,growth inhibition,[5]; at 100.0 µM,97% (active)
same,growth inhibition,[6]; at 1.2 µM,-1%
same,growth inhibition,[6]; at 3.7 µM,3%
same,growth inhibition,[6]; at 11.0 µM,90% (active)
same,growth inhibition,[6]; at 33.0 µM,96% (active)
same,growth inhibition,[6]; at 100.0 µM,97% (active)
same,growth inhibition,[7]; [17],17%
same,growth inhibition,[7]; [18],97% (active)
same,growth inhibition,[7]; at 50.0 µM,96.8% (active)
same,growth inhibition,[8]; at 1.2 µM,-3%
same,growth inhibition,[8]; at 3.7 µM,5%
same,growth inhibition,[8]; at 11.0 µM,41%
same,growth inhibition,[8]; at 33.0 µM,93% (active)
same,growth inhibition,[8]; at 100.0 µM,94% (active)
same,growth inhibition,[9]; [17],-24%
same,growth inhibition,[9]; [18],95% (active)
same,growth inhibition,[9]; at 50.0 µM,95.9% (active)
same,growth inhibition,[10]; at 1.2 µM,-4%
same,growth inhibition,[10]; at 3.7 µM,-3%
same,growth inhibition,[10]; [17],19%
same,growth inhibition,[10]; at 11.0 µM,79% (active)
same,growth inhibition,[10]; at 33.0 µM,95% (active)
same,growth inhibition,[10]; [18],97% (active)
same,growth inhibition,[10]; at 50.0 µM,98.2% (active)
same,growth inhibition,[10]; at 100.0 µM,93% (active)
same,growth inhibition,[11]; at 1.2 µM,-3%
same,growth inhibition,[11]; at 3.7 µM,5%
same,growth inhibition,[11]; at 11.0 µM,84% (active)
same,growth inhibition,[11]; at 33.0 µM,95% (active)
same,growth inhibition,[11]; at 100.0 µM,97% (active)
same,growth inhibition,[12]; at 1.2 µM,1%
same,growth inhibition,[12]; at 3.7 µM,2%
same,growth inhibition,[12]; at 11.0 µM,71% (active)
same,growth inhibition,[12]; at 33.0 µM,92% (active)
same,growth inhibition,[12]; at 100.0 µM,96% (active)
same,growth inhibition,[13]; at 1.2 µM,0%
same,growth inhibition,[13]; at 3.7 µM,21%
same,growth inhibition,[13]; at 11.0 µM,92% (active)
same,growth inhibition,[13]; at 33.0 µM,96% (active)
same,growth inhibition,[13]; at 100.0 µM,96% (active)
same,growth inhibition,[14]; [17],24%
same,growth inhibition,[14]; [18],98% (active)
same,growth inhibition,[14]; at 50.0 µM,98.3% (active)
